High-throughput results deposited in PubChem BioAssay by National Center for Advancing Translational Sciences (NCATS).
Cruzain noTriton: qHTS Assay for Promiscuous and Specific Inhibitors of Cruzain (without detergent); AID 1476, 2009; purified cruzain, Z-FR-AMC fluorescence, no detergent; actives 2.3% (n = 200,000); Potency, µM, usual class: inhibitors; Cruzipain (Trypanosoma cruzi), P25779; further: nearly all actives have a fitted effect of over 40% in size
Target sequence (P25779 123-467 limits assumed): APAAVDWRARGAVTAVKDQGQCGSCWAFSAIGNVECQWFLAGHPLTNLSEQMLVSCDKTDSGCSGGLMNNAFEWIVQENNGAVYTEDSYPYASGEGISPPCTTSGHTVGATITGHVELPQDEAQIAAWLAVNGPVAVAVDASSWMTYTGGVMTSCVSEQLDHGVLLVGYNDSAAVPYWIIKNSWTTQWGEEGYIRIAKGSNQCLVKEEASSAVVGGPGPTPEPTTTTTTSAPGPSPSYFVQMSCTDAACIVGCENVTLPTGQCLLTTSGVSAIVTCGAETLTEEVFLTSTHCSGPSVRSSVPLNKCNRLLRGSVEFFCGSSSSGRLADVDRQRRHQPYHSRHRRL
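Purified cruzain at 1.5 nM, pre-incubated 15 min with compound at room temperature in 100 mM sodium acetate pH 5.5, 5 mM DTT, 0.00005% Triton X-100. Reaction started with 2 uM Z-FR-AMC; AMC fluorescence increase over 60 s gives rate.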
Cruzain Triton: qHTS Assay for Promiscuous and Specific Inhibitors of Cruzain (with detergent) | Cruzipain (Trypanosoma cruzi), P25779 | purified cruzain, Z-FR-AMC fluorescence, 0.01% Triton | Potency, µM, most hits filed as inhibitors | actives 0.43% (n = 200,000); further: nearly all actives have a fitted effect of over 40% in size
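15 min RT preincubation of 1.5 nM cruzain with compound, then 2 uM Z-FR-AMC added; kinetic AMC fluorescence, 60 s delta. Triton X-100 0.01%, pH 5.5.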
Each line names hits and unclear results; the compound was inactive in the other large screens. Sampled rows, rich in hits. Any-hit rate of the full collection: about 2.6%. The call rests on the fitted dose curve; in most records, active means well fitted curve in the direction sought with a large enough effect; inconclusive means small, poorly fitted or top-dose-only effect, or another doubt; inactive means no such curve, though single readings can be large; an effect the other way counts as inactive or inconclusive.

N#Cc1ccccc1Cn1c(=O)n(CCCCC(=O)NCc2ccc3c(c2)OCO3)c(=O)c2ccccc21	none
N#C/C(=C\c1ccc(-c2ccccc2)o1)C(=O)Nn1cnnc1	none
O=C(CCN1CCN(c2ccccc2F)CC1)c1ccc(Br)cc1	Cruzain noTriton inconclusive, Cruzain Triton 14µM
COc1ccc(CCNC(=O)c2ccc(Cn3c(=O)[nH]c4cc(OC)c(OC)cc4c3=O)cc2)cc1OC	Cruzain noTriton inconclusive
Cc1cccc(CSc2nc(N)c(C#N)c(-c3cccs3)c2C#N)c1	Cruzain noTriton 25µM
CCC(=O)NC(NC(=S)Nc1ccc(S(N)(=O)=O)cc1)C(Cl)(Cl)Cl (stereo unspecified)	none
COc1ccc(OC)c(NC(=O)c2ccc3c(c2)c(C)c(C)n3Cc2ccc(F)cc2)c1	Cruzain noTriton 5.01µM
CCc1ccc(C(=O)COC(=O)CNC(=O)CNC(=O)Cc2ccccc2)cc1	none
CCC(=O)Nc1nc(C)c(-c2csc(Nc3ccc(S(=O)(=O)Nc4cc(C)on4)cc3)n2)s1	none
CC(CC(=O)NCc1ccc(Cl)cc1Cl)CC1=NS(=O)(=O)c2ccccc2N1 (stereo unspecified)	none
CCCC(=O)Nc1sc(C)c(-c2ccc(OC)cc2)c1C#N	Cruzain noTriton 6.31µM
Cc1cccc(C(=O)O/N=C(\N)c2ccc(Br)cc2)c1	none
Cc1cccc(Cn2c(CNS(=O)(=O)c3ccc(C(C)C)cc3)nc3cccnc32)c1	none
CCc1nonc1NC(=O)c1oc2cc(C)c(C)cc2c1C	none
C=CCc1ccccc1OCCSc1nc(-c2ccc(C(C)(C)C)cc2)nc2cc(=O)[nH]n12	Cruzain noTriton 4µM
CCc1ccc(S(=O)(=O)N(C(C)=O)c2ccc3oc4c(c3c2)CCCC4)cc1	none
CC(=O)c1ccsc1-c1c(C)cc2oc(=O)cc(-c3ccccc3)c2c1C	Cruzain noTriton 35.5µM
Cc1c(C(=O)N2CCOCC2)oc2c1-c1nn(CC(=O)NCc3cccc(Cl)c3)cc1CC2	none
Cc1cc(NC(=O)CSc2ccc(-c3nc4cc(C)c(C)cc4[nH]3)cn2)no1	Cruzain noTriton inconclusive
Cc1cc(NC(=O)CCc2nc3cccnc3n2Cc2cccs2)ccc1Br	none
Cc1ccc(/C=C2/SC(=S)N(CCC(=O)N3CCN(c4ccccc4)CC3)C2=O)cc1	none
Cc1ccccc1-c1noc(CSc2nnc(Cc3ccccc3)n2-c2ccc(F)cc2)n1	none
O=C(CN1C(=O)C2(SCC(=O)N2c2ccc(F)c(F)c2)c2ccccc21)NCCc1ccccc1 (stereo unspecified)	none
Cc1ccc(CN2C(=O)C3(SCC(=O)N3c3ccc(C)c(C)c3)c3ccccc32)cc1 (stereo unspecified)	Cruzain noTriton inconclusive
COc1ccc(Cl)cc1Nc1nc(-c2sc(NC(=O)c3ccco3)nc2C)cs1	Cruzain noTriton 16µM
O=C(COC(=O)[C@H](Cc1c[nH]c2ccccc12)NC(=O)c1ccc(Cl)cc1)Nc1ccc2c(c1)OCO2	Cruzain noTriton 20µM, Cruzain Triton 3.5µM
COc1ccc2c(c1)Cc1sc(NC(=O)c3ccc(Cl)cc3)nc1-2	Cruzain noTriton 3.16µM
Cc1cccc(CSc2nc3c(c(-c4cccs4)c2C#N)CN(C)CC3)c1	none
Cc1cccc(C)c1NC(=O)c1sc(-n2nc(C)c(Cc3ccccc3)c2C)nc1C	none
CSc1ccc(C2c3[nH]c4ccccc4c3CCN2C(=O)CCC2CCCC2)cc1 (stereo unspecified)	Cruzain noTriton 10µM
CC(C)Sc1ncc(Cl)c(C(=O)Nc2ccc(S(=O)(=O)N3CCCCC3)cc2)n1	none
N#CCCn1c(SCC(=O)c2c[nH]c3ccccc23)nc2ccccc21	Cruzain noTriton inconclusive
CC(=O)N1CCCc2cc(S(=O)(=O)N3CCC(C(=O)Nc4ccc(C)cc4Cl)CC3)ccc21	Cruzain noTriton inconclusive
Cc1ccccc1NC(=O)CSc1nc2nccnc2c(=O)n1CCc1c[nH]c2ccccc12	Cruzain noTriton inconclusive
CCCCNC(=O)c1cc2c(=O)n3cccc(C)c3nc2n(Cc2ccccc2)c1=N	Cruzain noTriton inconclusive, Cruzain Triton 28µM
O=C(COc1ccc(Cl)cc1)NCC(c1ccco1)S(=O)(=O)c1ccc(Cl)cc1 (stereo unspecified)	none
CC1=NC(Nc2nc(C)c3ccccc3n2)=NC(C)(C)C1	Cruzain noTriton 15.8µM, Cruzain Triton 20µM
O=C(/C=C/Nc1ccc([N+](=O)[O-])cc1)c1ccc(Br)cc1	Cruzain noTriton 20µM
O=C(Cn1c2ccccc2c(=O)c2ccccc21)N/N=C/c1ccc(N2CCCC2)c([N+](=O)[O-])c1	Cruzain noTriton inconclusive
O=C(N/N=C/c1cccc(Oc2ccc([N+](=O)[O-])cc2[N+](=O)[O-])c1)c1cncc(Br)c1	Cruzain noTriton 25µM
CN1CCc2ccccc2[C@@H]1Cc1ccccc1NC(=O)c1sc2ccccc2c1Cl	none
O=C(NCc1ccccc1)C12CN(Cc3ccccc3)CC1C(c1cccc([N+](=O)[O-])c1)=NO2 (stereo unspecified)	none
O=C1CC(=C2c3ccccc3-c3ccccc32)C(=O)N1CCCCN1CCN(c2ccccc2)CC1	Cruzain noTriton 16µM
O=C(Nc1ccc(N2CCCCC2)cc1)c1ccccc1	none
Cc1ccc(S(=O)(=O)N[C@H](CO)C(=O)O)cc1	none
Cn1ccnc1SCC(=O)Nc1cc(Cl)ccc1Cl	none
c1ccc(-c2nc(CSc3nnnn3-c3ccccc3)cs2)cc1	none
